Shown are actives, neighbours in structure and some others; about 11% of the full set was active somewhere.
ALDH1A1 block – inhibitors of human aldehyde dehydrogenase 1A1 | Purified ALDH1A1, NADH fluorescence, propionaldehyde substrate | Potency, µM (highest dose often 75.3 µM), without a hit: top-dose activity, negative = inhibition, actives largely listed as inhibitors | 7.3% of 220,000 active;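 further: potency means the concentration at half of the fitted maximal effect; plate controls were no enzyme wells and a reference inhibitor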
IMPase Li cell – membrane-permeable IMPase blocker, potentiated with lithium. CHO-M1 cells, IP1 TR-FRET (IP-One), carbachol + lithium. Potency, µM (top dose mostly 59.4 µM), for the others: at the highest dose activity, negative = IMPase inhibition, most hits filed as inhibitors. 0.35% of 210,000 active; active means well fitted curve in the direction sought with a large enough effect; inconclusive means small, poorly fitted or top-dose-only effect, or another doubt; inactive means no such curve, though single readings can be large; an effect the other way counts as inactive or inconclusive;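 further: IP1 builds up when IMPase is blocked and the TR-FRET signal falls; potency means the concentration at half of the fitted maximal effect; plate controls were basal vehicle for no effect and high inhibitor control for full effect; nearly all actives have a fitted effect of over 50% in size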
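CHO cells stably expressing M1 receptor (2000/well, cultured 16–30 h) treated 30 min at 37C with compound plus low lithium. Cytosolic IP1 by TR-FRET (665/620 ratio and 620 channel) after 10 min lysis; AC50 by Hill fit.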
ALOX12 inhib – blocks human 12-lipoxygenase activity | purified 12-hLO, xylenol orange hydroperoxide absorbance | Potency, µM (doses to about 57.1 µM), for inactives: at the top dose activity change, negative = inhibition, actives largely listed as inhibitors | 0.12% of 150,000 active | P18054 | AID 1452; active means well fitted curve in the direction sought with a large enough effect; inconclusive means small, poorly fitted or top-dose-only effect, or another doubt; inactive means no such curve, though single readings can be large; an effect the other way counts as inactive or inconclusive; further: potency means the concentration at half of the fitted maximal effect; nearly all actives have a fitted effect of over 55% in size
Target sequence (P18054 whole entry, looked up): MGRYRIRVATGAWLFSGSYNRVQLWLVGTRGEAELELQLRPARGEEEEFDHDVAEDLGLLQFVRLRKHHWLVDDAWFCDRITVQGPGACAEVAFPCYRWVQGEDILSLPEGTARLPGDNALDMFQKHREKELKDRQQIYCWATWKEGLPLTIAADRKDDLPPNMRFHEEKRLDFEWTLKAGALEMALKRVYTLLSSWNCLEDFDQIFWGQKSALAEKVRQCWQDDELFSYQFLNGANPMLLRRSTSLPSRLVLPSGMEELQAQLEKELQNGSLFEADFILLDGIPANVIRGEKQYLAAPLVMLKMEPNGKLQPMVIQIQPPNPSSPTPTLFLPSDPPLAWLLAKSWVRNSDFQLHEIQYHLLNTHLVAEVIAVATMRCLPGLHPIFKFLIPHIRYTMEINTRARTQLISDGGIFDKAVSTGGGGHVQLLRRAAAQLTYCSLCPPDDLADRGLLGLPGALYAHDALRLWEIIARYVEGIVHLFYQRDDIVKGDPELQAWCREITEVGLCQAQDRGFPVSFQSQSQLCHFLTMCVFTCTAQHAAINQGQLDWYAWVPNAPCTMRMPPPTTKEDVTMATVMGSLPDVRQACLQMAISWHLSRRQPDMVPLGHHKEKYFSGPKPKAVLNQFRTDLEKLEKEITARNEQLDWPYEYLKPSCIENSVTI
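Purified human 12hLO (150 nM final) was preincubated with compounds for 15 min at room temperature in 25 mM Hepes pH 7.0, 0.01% Triton X-100, then reacted with 40 uM arachidonic acid for 30 min. Hydroperoxide was detected with ferrous iron/xylenol orange.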
PNC inhibitor – blocks assembly of the perinucleolar compartment | 3.1% of 140,000 active | activity change (PNC), negative = inhibition, % at 10 µM | PC3M PTB-GFP, PNC prevalence imaging, 16 h; stronger effect = lower value;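 active means readout at or below -70, meaning at least 70% loss of cells showing the perinucleolar compartment, a nuclear body marking cancer cells; inconclusive means readout between -30 and a set limit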;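 further: plate controls were DMSO wells for no effect and camptothecin positive control wells for full effect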
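Compounds are pinned in duplicate onto adhered PC3M cells stably expressing GFP-tagged PTB and incubated 16 h at 37 C. Cells are then fixed, nuclei stained with Hoechst, and PNC-positive cells counted.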
HPGD inh – blocks human HPGD enzyme activity | P15428 | purified HPGD, NADH fluorescence kinetic, PGE2 substrate | Potency, µM, for the others: at the top dose activity change, negative = inhibition, hits mostly inhibitors | 4.3% of 150,000 active | AID 894; further: potency means the concentration at half of the fitted maximal effect
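20 nM HPGD preincubated 15 min at room temperature with compound in 50 mM Tris-HCl pH 8, 0.01% Tween 20. Started with 1 mM NAD+ and 30 uM prostaglandin E2; NADH fluorescence (360/450 nm) read 5 times over 30-s intervals, last minus first.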
IMPase inh – cell-permeable inhibitors of inositol monophosphatase (IMPase); P97697; CHO-M1 cells, IP1 accumulation, HTRF TR-FRET ratio; inhibition (IP1 accumulation), % at 46.1 µM; 120,000 tested, under 10 active; AID 901; active means well fitted curve in the direction sought with a large enough effect in the signal ratio, not every such curve was filed as active; inconclusive means small, poorly fitted or top-dose-only effect, or a change in a side signal; inactive means no such curve, though single readings can be large or run the other way; the % refers to the signal ratio;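 further: cells stimulated with carbachol in lithium chloride buffer; plate controls were DMSO basal wells for no effect and reference inhibitor wells for full effect; higher means more IMPase inhibition seen as more IP1 and lower FRET ratio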
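The IP-One HTRF competitive assay in carbachol-stimulated CHO-M1 cells quantifies cellular IP1. Compounds spanned up to 46 uM final, and activity is expressed as AC50 from concentration-response fits of the ratio and donor data.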
* hit, by the source's call; ? = inconclusive; . = not tested or not shown; ! = not confirmed by another sample; [ ] = dose if it differs, or a comment. Unless noted, the call rests on the fitted dose curve; in most records, active means well fitted inhibition curve with a large enough effect (not every such curve was filed as active); inconclusive means small, poorly fitted or top-dose-only effect, or another doubt; inactive means no such curve, though single readings can be large or run the other way. Unless noted, on the % scale 0 is the no-effect control and ±100 the full control effect.

SMILES	ALDH1A1 block	IMPase Li cell	ALOX12 inhib	PNC inhibitor	HPGD inh	IMPase inh
CSC1=NSC2=NC(=O)/C(=C/c3coc4ccccc4c3=O)C(=N)N12	?	14.6%	-12.4%	6.4	?	.
Cn1cnnc1Sc1ccc(/C=C(\CC(=O)O)c2nc3ccccc3s2)cc1[N+](=O)[O-]	20µM*	.	.	.	.	.
CCn1c2ccc(/C(C)=N\O)cc2c2cc(/C(C)=N\O)ccc21	-1.9%	4.2%[38.3 µM]	-7.9%	-21.7	2.82µM*	?
CCC1=C2CC[C@H]3C(=O)NC(=O)[C@H]3[C@H]2[C@@]2(C)C(=NCCOC)OC(=O)N2C1=O	-4.0%	-4.1%	0.1%	.	-1.4%	.
C=CCc1c(C)nc(SC)nc1Nc1ccc(C(=O)O)cc1	-2.3%	-1.4%[38.3 µM]	1.3%	?	-19.8%	-0.7
COn1c(SC2CCCCC2)nc2ccccc2c1=O	31.6µM*	-0.6%[38.3 µM]	-2.5%	?	31.6µM*	-6.7
Cc1ccc(Cl)cc1N1CCN(C(=O)C2CCCN(S(=O)(=O)c3ccc(Br)s3)C2)CC1 (stereo not drawn)	.	.	.	.	.	2.9
COC(=O)c1ccccc1NC(=O)C1CC=CCC1C(=O)O (stereo not drawn)	-14.2%	14.9%[38.3 µM]	1.9%	-26.2	-15.6%	6.2
COc1cc(C(=O)ON=C2C=C(C)C(=O)C(C)=C2)cc(OC)c1OC	-2.7%	0.1%	-4.0%	-16.0	-15.0%	.
C[C@@H]1/C=C\CC(=O)OC[C@H](C)C(=O)N2CCC[C@@H]2C(=O)OC1	0.0%[13.5 µM]	.	.	.	.	.
Cn1c(=O)[nH]c(=O)c2c1nc(CN1CCN(c3cccc(Cl)c3)CC1)n2CCc1ccccc1	14.1µM*	19.3%[38.3 µM]	4.8%	?	-1.0%	10.7
CC1CC(C)CN(C(=S)Nc2ccc3nc4n(c(=O)c3c2)CCCCC4)C1 (stereo not drawn)	-4.3%	2.6%	-1.4%	-15.2	?	.
CC1(C)[C@@H]2CC[C@@]1(CS(=O)(=O)Nc1ccccc1)C(=O)C2	15.3%[13.5 µM]	-1.1%	-1.0%[11.4 µM]	.	-4.1%	.
COc1ccc(CNC(=O)COC(=O)c2cc(-c3ccc(Cl)s3)nc3ccccc23)cc1	?	10µM*	-8.3%	?	?	-4.3
O=C(c1ccc(Nc2nc3ccccc3n3nnnc23)cc1)N1CCN(c2ccc(F)cc2)CC1	.	.	.	.	.	-5.2
Cc1ccc(Sc2c(O)c3ccccc3n(C)c2=O)cc1	-5.6%	10µM*	-4.8%	29.7	-8.8%	.
CN(C)c1ccc(S(=O)(=O)NCC(=O)OCC(=O)Nc2cccc(Cl)c2)cc1[N+](=O)[O-]	7.94µM*	-1.6%	2.8%	42.4	3.4%	.
Cc1nn(-c2ccccc2)c(C)c1C(=O)OCC(N)=O	10.7%	4.5%	.	.	.	.
Cc1cc(C(=O)Oc2ccccc2C(=O)O)c(C)o1	2.4%	-1.3%[38.3 µM]	-4.3%	-100.0*	-5.4%	4.5
CCCc1[nH]nc2c1C(c1cccc(OC)c1)C(C#N)=C(N)O2 (stereo not drawn)	20µM*	4.7%[38.3 µM]	-6.5%	33.4	-1.5%	1.8
COCCOC(=O)C1=C(C)Nc2cc(=O)[nH]c(=O)n2C1c1cccc([N+](=O)[O-])c1 (stereo not drawn)	?	-0.1%	-5.4%	-109.0*	0.1%	.
O=C(NCc1ccco1)c1cccc(-c2nnc(-c3ccccc3)o2)c1	?	38.4%[38.3 µM]	-6.5%	5.3	12.6µM*	22.8
CCCCCCC(=O)N/N=C/Cc1ccccc1	12.6µM*	5.1%[38.3 µM]	0.6%	?	-20.7%	-2.1
O=C(Nc1cccnc1)c1ccc(N2CCCC2)c([N+](=O)[O-])c1	7.94µM*	2.5%	.	.	.	.
CCC(=O)Oc1ccc(C2Nc3ccccc3-c3nnc(SC)nc3O2)cc1 (stereo not drawn)	.	.	.	.	.	4.5
C=CCn1c(=S)[nH]c2sc3c(c2c1=O)CCC3	11.2µM*	-0.3%	?	-109.3*	31.6µM*	-11.4
O=C(Nc1ncc2c(n1)CC(c1ccccc1)CC2=O)c1ccco1 (stereo not drawn)	?	-3.1%	-9.0%	-12.1	-12.7%	.
CCCSc1nnc2c(n1)OC(CC)N(C(C)=O)c1ccccc1-2 (stereo not drawn)	.	.	.	.	.	-3.4
CC(=O)[C@]1(O)CC[C@@H]2[C@H]3C[C@@H](C)C4=CC(=O)CC[C@@]4(C)C3[C@@H](O)C[C@]21C (stereo partly drawn)	?	3.1%	.	.	-18.2%	.
COc1ccccc1/C=C/C=N/n1c(-c2ccccc2)n[nH]c1=S	28.2µM*	.	.	.	.	.
